Test [1] in a line: ATG_ISRE_CIS: Attagene CIS-FACTORIAL HepG2 Assay for human Interferon Regulatory Factor 1 (IRF1) binding to an Interferon-Stimulated Response Element (ISRE) (AID 2282948). The note with it: HepG2 ISRE cis-reporter (Attagene), mRNA transcription readout; actives raise or lower the signal. The gist of the method: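 Transiently transfected HepG2 cells carrying cis-element reporter units, dosed 24 hours. Reporter mRNA quantified by RT-PCR, fluorescent primer extension, HpaI digestion and capillary electrophoresis. Bidirectional fitting relative to DMSO.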

The nature of test [2]: ATG_M_32_CIS: Attagene CIS-FACTORIAL HepG2 Assay for M32 Transcription Factor (Internal Marker) (AID 2282949).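 Further: background control marker of the multiplexed CIS panel rather than a real target.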 To be noted: HepG2 Attagene cis-factorial M32 reporter, mRNA; actives raise or lower the signal. An outline of the steps:
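HepG2 cells transiently transfected with multiplexed cis-regulated reporter units, dosed 24 h. Reporter mRNA quantified by RT-PCR, 6-FAM labelling, HpaI digestion and capillary electrophoresis; bidirectional fit vs DMSO.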

Test [3] in a line: ATG_M_06_CIS: Attagene CIS-FACTORIAL HepG2 Assay for M06 Transcription Factor (Internal Marker) (AID 2282950). The note with it: HepG2 Attagene CIS-FACTORIAL M06 internal marker reporter; actives raise or lower the signal. The gist of the method: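 One of many multiplexed endpoints: HepG2 reporter mRNA after 24 h dosing, detected by RT-PCR and capillary electrophoresis fluorescence; gain or loss of signal analysed against DMSO.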

For test [4], the target named is Hypoxia-inducible factor 1-alpha (Homo sapiens) (UniProt Q16665). Put plainly: ATG_HIF1a_CIS: Attagene CIS-FACTORIAL HepG2 Assay for human Hypoxia Inducible Factor 1 (HIF1A) (AID 2282951). To be noted: HepG2 Attagene cis-factorial HIF1a reporter transcription; actives raise or lower the signal. An outline of the steps:
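Measures endogenous transcription-factor activity through cis-regulated reporter mRNA in HepG2. Cells dosed 24 h; transcripts quantified by RT-PCR with 6-FAM-labelled products separated by capillary electrophoresis; DMSO serves as negative control.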

Test [5] addresses Hepatocyte nuclear factor 6 (Homo sapiens) (UniProt Q9UBC0). The test is described as follows: ATG_HNF6_CIS: Attagene CIS-FACTORIAL HepG2 Assay for human Hepatocyte Nuclear Factor 6 (HNF6) (AID 2282952). The note with it: HepG2 Attagene cis-factorial HNF6 reporter transcription; actives raise or lower the signal. The gist of the method: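 HepG2, transient MRTU transfection (cis promoters); 24 h chemical exposure; total RNA → oligo(dT) RT → PCR → 6-FAM labelling → HpaI cut → CE; bidirectional fit vs DMSO.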

Test [6] concerns the target Heat shock factor protein 1 (Homo sapiens) (UniProt Q00613). Put plainly: ATG_HSE_CIS: Attagene CIS-FACTORIAL HepG2 Assay for human Heat Shock Transcription Factor 1 (HSE) (AID 2282953). The note with it: HepG2 HSE cis-reporter, Attagene RNA transcription; actives raise or lower the signal. The gist of the method: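 Using HepG2 with transfected cis-driven reporter constructs, compound effects on endogenous factor activity are scored as reporter mRNA change at 24 h. Detection: RT-PCR, HpaI digestion, capillary electrophoresis; bidirectional fitting to DMSO.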

A short description of test [7]: ATG_MRE_CIS: Attagene CIS-FACTORIAL HepG2 Assay for human Metal Responsive Element (MRE) (AID 2282954). To be noted: HepG2 MRE cis-reporter transcription, Attagene multiplex; actives raise or lower the signal. An outline of the steps: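 HepG2 cells transiently transfected with cis-element-driven reporter units; mRNA measured 24 h after dosing. Reporter transcripts quantified by RT-PCR, FAM labelling, HpaI digestion and capillary electrophoresis; bidirectional fit versus DMSO.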

The target of test [8] is Paired box protein Pax-6 (Homo sapiens) (UniProt P26367). Put plainly: ATG_Pax6_CIS: Attagene CIS-FACTORIAL HepG2 Assay for human Paired Box 6 (PAX6) (AID 2282956). The note with it: HepG2 CIS-FACTORIAL PAX6 reporter transcription, RNA readout; actives raise or lower the signal. The gist of the method: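 HepG2 cells transiently transfected with cis-promoter-driven multiplexed reporter units sensing endogenous transcription factor activity; 24 h chemical exposure. Reporter mRNA quantified by RT-PCR, 6-FAM labelling, HpaI digestion and capillary electrophoresis; bidirectional fit versus DMSO baseline.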

A short description of test [9]: ATG_PXRE_CIS: Attagene CIS-FACTORIAL HepG2 Assay for human Pregnane X Receptor Element (PXRE) (AID 2282957). The note with it: HepG2 Attagene CIS-FACTORIAL PXRE reporter, mRNA; actives raise or lower the signal. An outline of the steps: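 Transfect HepG2 with MRTUs (cis promoter elements); dose chemical, incubate 24 h; isolate RNA, RT with oligo(dT), PCR, 6-FAM label, HpaI cut, CE. Gain/loss fit vs DMSO.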

The nature of test [10]: ATG_RORE_CIS: Attagene CIS-FACTORIAL HepG2 Assay for human RAR-related Orphan Receptor Element (RORE) (AID 2282959). To be noted: HepG2 Attagene cis-factorial RORE reporter, mRNA; actives raise or lower the signal. An outline of the steps: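 Cells were HepG2 carrying transfected cis-regulated reporter constructs, dosed for 24 hours. Total RNA was reverse-transcribed and reporter cDNA amplified, fluorescently labeled and sized by capillary electrophoresis. Activity was fitted bidirectionally relative to DMSO.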

Test [11] is described as follows: ATG_Sox_CIS: Attagene CIS-FACTORIAL HepG2 Assay for human SRY-box transcription factor (SOX) (AID 2282960). The note with it: HepG2 Attagene cis-factorial SOX reporter, mRNA; actives raise or lower the signal. An outline of the steps: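 Transient MRTU transfection of HepG2; 24 h compound incubation; TriZol RNA, oligo(dT) RT, PCR, 6-FAM primer extension, HpaI cut, CE. Bidirectional fit, DMSO = baseline.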

Test [12] concerns the target Transcription factor Sp1 (Homo sapiens) (UniProt P08047). Put plainly: ATG_Sp1_CIS: Attagene CIS-FACTORIAL HepG2 Assay for human Specificity Protein 1 (Sp1) (AID 2282961). To be noted: HepG2 Sp1 cis-reporter transcription, actives raise or lower the signal. The gist of the method:
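Endogenous Sp1 activity was gauged in human liver HepG2 cells bearing transfected reporter units under a cis-regulating promoter. After 24 h dosing, reporter mRNA was quantified by RT-PCR with capillary electrophoresis, and activity fitted bidirectionally versus DMSO.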

For test [13], the target named is Signal transducer and activator of transcription 3 (Homo sapiens) (UniProt P40763). The test is described as follows: ATG_STAT3_CIS: Attagene CIS-FACTORIAL HepG2 Assay for human Signal Transducer and Activator of Transcription 3 (STAT3) (AID 2282963). To be noted: HepG2, Attagene cis-factorial STAT3 reporter transcription; actives raise or lower the signal. The gist of the method: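 HepG2 cells transiently transfected with multiple cis-element-driven reporter units report endogenous transcription factor activity. After 24 h compound exposure, reporter mRNA is measured by RT-PCR, 6-FAM labelling, HpaI digestion and capillary electrophoresis. Fitted bidirectionally versus DMSO.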

Test [14] is described as follows: ATG_TA_CIS: Attagene CIS-FACTORIAL HepG2 Assay for human TA Basal Promoter (AID 2282964). To be noted: HepG2 Attagene CIS-factorial TA basal promoter reporter; actives raise or lower the signal. The gist of the method: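 Transient MRTU transfection of HepG2 preceded 24 h compound exposure. Reporter mRNA levels were then read by RT-PCR with capillary electrophoresis, and this background-control endpoint was fitted bidirectionally to DMSO.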

Test [15] in a line: ATG_TCF_b_cat_CIS: Attagene CIS-FACTORIAL HepG2 Assay for human T-Cell-Factor with beta-catenin (TCF/b-cat) (AID 2282965). To be noted: HepG2 TCF/beta-catenin cis-reporter transcription, actives raise or lower the signal. An outline of the steps:
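HepG2 cells transiently transfected with cis-promoter-driven multiplexed reporter units; reporter mRNA measured 24 h after dosing by RT-PCR, FAM labelling, HpaI digestion and capillary electrophoresis. Bidirectional fitting relative to DMSO baseline.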

Test [16] in a line: ATG_TAL_CIS: Attagene CIS-FACTORIAL HepG2 Assay for human TAL Basal Promoter (AID 2282966).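 Further: background control endpoint measuring basal TAL promoter reporter mRNA not a specific factor.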 To be noted: HepG2 Attagene cis-factorial TAL promoter reporter; actives raise or lower the signal. An outline of the steps:
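Fluorescence of labelled reporter cDNA fragments, resolved by capillary electrophoresis, gave the readout. Human HepG2 liver cells carried transiently transfected cis-element reporter units and were treated for 24 hours; activity was fitted bidirectionally against DMSO.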

Test [17] is described as follows: ATG_PBREM_CIS: Attagene CIS-FACTORIAL HepG2 Assay for human Phenobarbital-responsive Enhancer Module (PBREM) (AID 2282955). To be noted: HepG2 PBREM cis-reporter, Attagene multiplexed transcription; actives raise or lower the signal. The gist of the method:
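Fluorescence of labelled reporter cDNA fragments, resolved by capillary electrophoresis, gives mRNA induction in transfected HepG2 cells treated for 24 h; DMSO serves as negative control and baseline.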

Test [18] can be described thus: ATG_GRE_CIS: Attagene CIS-FACTORIAL HepG2 Assay for human Glucocorticoid Response Elements (GRE) (AID 2282947). To be noted: HepG2 GRE cis-reporter, Attagene multiplex mRNA; actives raise or lower the signal. The gist of the method:
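Transiently transfected HepG2 cells carrying GRE cis-reporter units (endogenous TF activity) dosed 24 h; reporter mRNA quantified by RT-PCR, 6-FAM labelling, HpaI digestion and capillary electrophoresis. Bidirectional fit versus DMSO baseline.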

A short description of test [19]: ATG_PPRE_CIS: Attagene CIS-FACTORIAL HepG2 Assay for human Peroxisome Proliferator-activated Response Element (PPRE) (AID 2282958). To be noted: HepG2 PPRE cis-element reporter, Attagene transcription factor profiling; actives raise or lower the signal. The gist of the method: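 Cells are first transfected transiently with the multiplexed reporter library, then dosed for 24 h. Total RNA is reverse-transcribed, amplified, fluorescently end-labeled and HpaI-cut before capillary electrophoresis; activity is fitted bidirectionally against DMSO controls.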

The nature of test [20]: ATG_SREBP_CIS: Attagene CIS-FACTORIAL HepG2 Assay for human Sterol Regulatory Element Binding (SREBP) (AID 2282962). The note with it: HepG2 Attagene cis-factorial SREBP reporter, mRNA; actives raise or lower the signal. An outline of the steps:
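HepG2 cells transiently transfected with multiplexed cis-promoter reporter units sensing endogenous transcription factors; reporter mRNA measured 24 h after dosing by RT-PCR, 6-FAM labeling, HpaI digestion and capillary electrophoresis. Bidirectional fit versus DMSO.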

A word on the AC50: it is the midpoint of the concentration-response curve, whichever way the signal moves.

Calls of active or inactive are those of the source. How the source made its calls: active means hit-call score of the fitted dose curve at least 0.9, where 1 is the maximum; inactive means score below 0.9.

Hepatocyte nuclear factor 6 (Homo sapiens), sequence (Q9UBC0 whole entry, looked up): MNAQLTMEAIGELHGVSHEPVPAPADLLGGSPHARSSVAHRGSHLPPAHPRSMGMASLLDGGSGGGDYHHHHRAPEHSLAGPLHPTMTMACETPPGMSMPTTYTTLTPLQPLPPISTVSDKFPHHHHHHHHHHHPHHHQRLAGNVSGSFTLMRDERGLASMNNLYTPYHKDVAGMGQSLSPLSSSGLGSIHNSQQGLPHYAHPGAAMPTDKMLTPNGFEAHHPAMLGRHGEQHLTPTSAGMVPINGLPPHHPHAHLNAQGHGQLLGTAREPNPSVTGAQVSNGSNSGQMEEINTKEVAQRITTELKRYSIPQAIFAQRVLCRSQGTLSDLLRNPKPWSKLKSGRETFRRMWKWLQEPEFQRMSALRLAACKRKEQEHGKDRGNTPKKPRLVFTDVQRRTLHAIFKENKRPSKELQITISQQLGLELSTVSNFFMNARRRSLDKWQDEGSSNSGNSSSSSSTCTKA
Signal transducer and activator of transcription 3 (Homo sapiens), sequence (P40763 whole entry, looked up): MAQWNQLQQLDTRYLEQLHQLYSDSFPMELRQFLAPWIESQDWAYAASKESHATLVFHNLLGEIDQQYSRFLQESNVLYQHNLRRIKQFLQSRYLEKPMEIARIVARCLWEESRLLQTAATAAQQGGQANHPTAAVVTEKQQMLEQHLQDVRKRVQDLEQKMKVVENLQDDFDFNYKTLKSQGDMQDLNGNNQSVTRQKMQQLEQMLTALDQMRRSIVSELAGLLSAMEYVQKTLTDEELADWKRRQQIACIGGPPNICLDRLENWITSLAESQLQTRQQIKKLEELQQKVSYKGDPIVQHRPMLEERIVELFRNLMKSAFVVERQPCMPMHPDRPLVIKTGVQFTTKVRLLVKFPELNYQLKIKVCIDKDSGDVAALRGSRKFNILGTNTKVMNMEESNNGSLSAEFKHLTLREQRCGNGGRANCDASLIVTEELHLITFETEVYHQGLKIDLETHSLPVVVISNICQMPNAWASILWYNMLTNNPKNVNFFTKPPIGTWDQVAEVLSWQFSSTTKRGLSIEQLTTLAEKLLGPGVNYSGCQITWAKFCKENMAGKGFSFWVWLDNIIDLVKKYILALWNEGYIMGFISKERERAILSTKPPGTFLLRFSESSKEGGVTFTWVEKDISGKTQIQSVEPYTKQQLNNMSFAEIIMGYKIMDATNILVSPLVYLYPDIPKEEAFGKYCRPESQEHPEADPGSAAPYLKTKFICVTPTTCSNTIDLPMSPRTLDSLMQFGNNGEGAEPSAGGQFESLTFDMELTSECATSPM
Hypoxia-inducible factor 1-alpha (Homo sapiens), sequence (Q16665 whole entry, looked up): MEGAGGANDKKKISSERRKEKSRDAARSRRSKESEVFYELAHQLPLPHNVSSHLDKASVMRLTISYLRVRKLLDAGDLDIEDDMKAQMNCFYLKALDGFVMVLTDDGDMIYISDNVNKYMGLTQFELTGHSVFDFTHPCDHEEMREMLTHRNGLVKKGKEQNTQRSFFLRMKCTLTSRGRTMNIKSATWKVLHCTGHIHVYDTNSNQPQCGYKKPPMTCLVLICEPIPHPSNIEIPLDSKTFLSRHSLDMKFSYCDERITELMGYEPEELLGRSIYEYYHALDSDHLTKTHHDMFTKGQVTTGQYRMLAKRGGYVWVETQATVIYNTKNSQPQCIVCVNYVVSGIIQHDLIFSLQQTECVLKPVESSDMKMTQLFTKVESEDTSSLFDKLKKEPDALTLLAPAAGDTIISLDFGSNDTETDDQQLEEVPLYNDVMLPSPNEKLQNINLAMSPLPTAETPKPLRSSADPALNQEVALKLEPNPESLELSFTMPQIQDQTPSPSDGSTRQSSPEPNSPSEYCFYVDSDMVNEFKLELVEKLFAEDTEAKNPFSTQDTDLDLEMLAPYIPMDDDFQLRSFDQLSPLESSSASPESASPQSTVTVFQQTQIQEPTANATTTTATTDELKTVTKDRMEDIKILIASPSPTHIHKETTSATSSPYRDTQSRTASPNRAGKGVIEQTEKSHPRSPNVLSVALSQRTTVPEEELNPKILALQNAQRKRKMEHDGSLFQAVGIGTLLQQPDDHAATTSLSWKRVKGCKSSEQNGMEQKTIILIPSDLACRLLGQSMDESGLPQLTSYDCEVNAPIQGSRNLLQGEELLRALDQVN
Transcription factor Sp1 (Homo sapiens), sequence (P08047 whole entry, looked up): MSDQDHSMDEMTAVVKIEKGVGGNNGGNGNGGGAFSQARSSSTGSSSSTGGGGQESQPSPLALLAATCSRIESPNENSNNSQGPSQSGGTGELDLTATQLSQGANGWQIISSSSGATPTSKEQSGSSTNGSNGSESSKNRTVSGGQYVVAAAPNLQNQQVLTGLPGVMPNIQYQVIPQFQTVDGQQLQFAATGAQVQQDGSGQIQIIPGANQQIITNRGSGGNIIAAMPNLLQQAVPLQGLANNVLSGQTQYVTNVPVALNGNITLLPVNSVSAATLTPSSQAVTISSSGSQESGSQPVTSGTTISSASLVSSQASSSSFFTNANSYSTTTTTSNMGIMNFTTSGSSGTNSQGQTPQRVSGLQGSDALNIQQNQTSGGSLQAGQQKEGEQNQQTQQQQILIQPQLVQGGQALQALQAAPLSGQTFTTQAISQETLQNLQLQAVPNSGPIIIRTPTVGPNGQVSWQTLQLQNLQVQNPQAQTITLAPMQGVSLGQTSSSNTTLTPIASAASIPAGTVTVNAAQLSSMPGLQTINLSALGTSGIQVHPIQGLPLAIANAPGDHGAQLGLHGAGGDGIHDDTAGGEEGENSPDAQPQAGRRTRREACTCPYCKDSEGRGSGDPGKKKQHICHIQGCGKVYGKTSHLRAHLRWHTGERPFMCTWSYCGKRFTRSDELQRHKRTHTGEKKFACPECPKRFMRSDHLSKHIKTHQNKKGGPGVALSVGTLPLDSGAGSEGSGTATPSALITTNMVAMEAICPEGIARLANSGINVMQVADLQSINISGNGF
Paired box protein Pax-6 (Homo sapiens), sequence (P26367 whole entry, looked up): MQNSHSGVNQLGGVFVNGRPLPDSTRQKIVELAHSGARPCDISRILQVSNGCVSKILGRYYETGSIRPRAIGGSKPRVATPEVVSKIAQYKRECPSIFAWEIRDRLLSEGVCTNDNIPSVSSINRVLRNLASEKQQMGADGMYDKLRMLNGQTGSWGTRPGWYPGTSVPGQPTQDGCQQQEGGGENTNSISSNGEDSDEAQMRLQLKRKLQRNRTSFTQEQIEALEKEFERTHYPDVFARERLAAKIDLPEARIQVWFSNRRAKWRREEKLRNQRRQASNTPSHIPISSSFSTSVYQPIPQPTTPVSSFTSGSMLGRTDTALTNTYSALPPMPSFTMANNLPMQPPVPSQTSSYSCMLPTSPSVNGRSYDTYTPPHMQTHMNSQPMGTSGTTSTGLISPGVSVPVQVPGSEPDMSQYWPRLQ
Heat shock factor protein 1 (Homo sapiens), sequence (Q00613 whole entry, looked up): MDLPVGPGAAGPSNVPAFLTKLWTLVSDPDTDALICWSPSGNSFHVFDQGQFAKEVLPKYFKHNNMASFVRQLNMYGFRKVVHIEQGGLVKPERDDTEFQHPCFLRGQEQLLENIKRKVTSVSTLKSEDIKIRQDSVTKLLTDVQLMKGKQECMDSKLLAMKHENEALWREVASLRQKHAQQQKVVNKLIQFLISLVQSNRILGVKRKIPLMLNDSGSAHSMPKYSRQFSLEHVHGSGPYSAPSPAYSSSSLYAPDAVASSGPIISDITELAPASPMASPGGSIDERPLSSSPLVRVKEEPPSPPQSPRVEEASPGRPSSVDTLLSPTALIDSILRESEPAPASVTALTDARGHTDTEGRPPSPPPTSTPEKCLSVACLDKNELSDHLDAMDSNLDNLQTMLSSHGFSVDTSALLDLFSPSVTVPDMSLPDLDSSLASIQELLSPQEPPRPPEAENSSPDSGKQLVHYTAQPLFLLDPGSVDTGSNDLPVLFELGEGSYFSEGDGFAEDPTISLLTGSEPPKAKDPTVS

Turning to `CCCCCCC(C)OC(=O)COc1nc(F)c(Cl)c(N)c1Cl` (stereo not given), the compound was called inactive in test [1], in test [2], in [3], in test [4], in test [5] and in [6]. Besides, the result in [7], in test [8], in [9], in test [10], in test [11] and in [12] was inactive. The compound was called inactive in test [13], in [14], in [15] and in test [16].
Take `CCCOC(=O)NCCCN(C)C`: the compound was classed as inactive in test [1], in [2], in [3], in test [4], in [5] and in test [7]. Also, the outcome in test [17], in [8], in test [9], in [10], in [11] and in test [12] was inactive. The result in [13], in [14], in [15] and in [16] was inactive.
Take `CCOC(=O)[C@H](C)Oc1ccc(Oc2nc3ccc(Cl)cc3o2)cc1`: the result in test [18], in test [1], in test [2], in test [3], in test [4] and in test [5] was inactive. Besides, the compound was called inactive in test [6], in test [7], in test [17], in [8], in test [9] and in test [11]. Also, the result in test [12], in test [20], in [13], in [14], in [15] and in test [16] was inactive. Also, the concentration at half-maximal activity (AC50) in [19] is 50 µM (active).
As for `C#CCOC(=O)[C@@H](C)Oc1ccc(Oc2ncc(Cl)cc2F)cc1`, the result in test [18], in [1], in [2], in test [3], in test [4] and in [5] was inactive. For the same compound, the call in test [7], in test [17], in test [8], in test [10], in test [11] and in [12] was inactive. Moreover, the result in [20], in test [13], in [14], in test [15] and in [16] was inactive. Also, the figures for the half-maximal activity concentration (AC50) in test [9] and in [19] were 19.1 µM (active) and 18 µM (active), respectively.

Values taken from PubChem BioAssay (EPA / NIEHS).
